In publication PMC8384837, “Expanding the binding specificity for RNA recognition by a PUF domain” one finds binding signal data, which are given here for 13 sequences.

What all share (assay): yeast three-hybrid, YBZ-1, SC-Leu-His + 0.5 mM 3-AT, 4 days
Holding throughout (settings): tags: N-Gal4 AD-HA kept; label: inside an RPR1-promoter hybrid RNA with tandem MS2 sites; ssRNA

Assay [1] concerns the target PUM1 PUF domain R1-QWR (Homo sapiens, UniProt Q14671 828-1176, S863Q;R864W;Q867R). In short, it runs like this:
(§1)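 A centromeric plasmid in strain YBZ-1 co-expressed Pumilio-1 PUF domain libraries, randomized at the three base-contacting residues of each repeat, with matching RNA elements; the strain carries a LexA–MS2 coat fusion and a HIS3 reporter. After four days on SC-Leu (input) or SC-Leu-His + 0.5 mM 3-AT (selection), the repeat regions were PCR-amplified and Illumina-sequenced. The interaction score is the log change in variant frequency from input to selection, using log2 and a pseudocount of 1 where absent.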

For assay [2], the target named is PUM1 PUF domain R1-QVK (Homo sapiens, UniProt Q14671 828-1176, S863Q;R864V;Q867K). In short, it runs like this:
as §1

In assay [3] the target is PUM1 PUF domain R1-NWS (Homo sapiens, UniProt Q14671 828-1176, S863N;R864W;Q867S). In short, it runs like this:
as §1

Assay [4] deals with PUM1 PUF domain R5-RMR (Homo sapiens, UniProt Q14671 828-1176, C1007R;R1008M;Q1011R). In short, it runs like this:
as §1

In assay [5] the target is PUM1 PUF domain R5-KAS (Homo sapiens, UniProt Q14671 828-1176, C1007K;R1008A;Q1011S). In short, it runs like this: as §1
Assay [6] addresses PUM1 PUF domain R4-SNL (Homo sapiens, UniProt Q14671 828-1176, N971S;H972N;Q975L). In short, it runs like this:
as §1

In assay [7] the target is PUM1 PUF domain R3-ARA (Homo sapiens, UniProt Q14671 828-1176, C935A;Q939A). In short, it runs like this:
as §1

Assay [8] addresses T1, PUM1 PUF domain R6-GFQ (Homo sapiens, UniProt Q14671 828-1176, N1043G;Y1044F).
T1 sequence: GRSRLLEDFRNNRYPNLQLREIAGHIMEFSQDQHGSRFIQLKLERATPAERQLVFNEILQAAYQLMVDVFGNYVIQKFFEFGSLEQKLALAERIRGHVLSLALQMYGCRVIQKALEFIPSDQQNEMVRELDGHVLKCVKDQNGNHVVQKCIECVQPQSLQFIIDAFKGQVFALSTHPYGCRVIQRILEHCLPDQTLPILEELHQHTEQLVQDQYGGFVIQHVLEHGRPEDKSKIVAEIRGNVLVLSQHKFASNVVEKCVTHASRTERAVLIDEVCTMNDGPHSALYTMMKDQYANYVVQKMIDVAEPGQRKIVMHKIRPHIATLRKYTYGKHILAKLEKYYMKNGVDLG
In short, it runs like this: as §1

The target of assay [9] is T2, PUM1 PUF domain R6-CYV (Homo sapiens, UniProt Q14671 828-1176, N1043C;Q1047V).
T2 sequence: T1 sequence with G216C, F217Y, Q220V
In short, it runs like this: as §1

For assay [10], the target named is T3, PUM1 PUF domain R6-GHS (Homo sapiens, UniProt Q14671 828-1176, N1043G;Y1044H;Q1047S).
T3 sequence: T1 sequence with F217H, Q220S
In short, it runs like this:
as §1

In assay [11] the target is PUM1 PUF domain R5-NRV (Homo sapiens, UniProt Q14671 828-1176, C1007N;Q1011V). In short, it runs like this: as §1
Assay [12] has as its target PUM1 PUF domain R4-MPH (Homo sapiens, UniProt Q14671 828-1176, N971M;H972P;Q975H). In short, it runs like this: as §1
Assay [13] addresses PUM1 PUF domain R8-RWE (Homo sapiens, UniProt Q14671 828-1176, N1122R;Y1123W;Q1126E). In short, it runs like this:
as §1

For assay [14], the target named is T4, PUM1 PUF domain R6-TWK (Homo sapiens, UniProt Q14671 828-1176, N1043T;Y1044W;Q1047K).
T4 sequence: T1 sequence with G216T, F217W, Q220K
In short, it runs like this:
as §1

The target in assay [15] is PUM1 PUF domain R3-VYF (Homo sapiens, UniProt Q14671 828-1176, C935V;R936Y;Q939F). In short, it runs like this: as §1
Assay [16] has as its target PUM1 PUF domain R7-KRV (Homo sapiens, UniProt Q14671 828-1176, S1079K;N1080R;E1083V). In short, it runs like this: as §1
Assay [17] has as its target PUM1 PUF domain R4-EYM (Homo sapiens, UniProt Q14671 828-1176, N971E;H972Y;Q975M). In short, it runs like this:
as §1

In assay [18] the target is PUM1 PUF domain R8-KKV (Homo sapiens, UniProt Q14671 828-1176, N1122K;Y1123K;Q1126V). In short, it runs like this: as §1
Assay [19] has as its target PUM1 PUF domain R8-VYK (Homo sapiens, UniProt Q14671 828-1176, N1122V;Q1126K). In short, it runs like this:
as §1

Assay [20] has as its target PUM1 PUF domain R3-RAP (Homo sapiens, UniProt Q14671 828-1176, C935R;R936A;Q939P). In short, it runs like this: as §1

Substitutions are numbered along the chain they refer to.

Take “GGCUAGAACUAGUGGAUCCCCCGGCGCCCGGCGGCUCGAGCCCGGGUAAGUGUAAAUCGUCUGCAUGCCGCCGGGCGCCAUGCCUGCAGGUCGACUCUAGAAAACAUG”: the binding signal in [1] was 8.29 log2 enrichment (interaction score); in assay [2], 2.91 log2 enrichment (interaction score).
For the sequence “GGCUAGAACUAGUGGAUCCCCCGGCGCCCGGCGGCUCGAGCCCGGGUAAGUGUAAAUUGUCUGCAUGCCGCCGGGCGCCAUGCCUGCAGGUCGACUCUAGAAAACAUG”, the binding signal in assay [1] was 3.12 log2 enrichment (interaction score); in assay [3], 5.3 log2 enrichment (interaction score); in assay [2] it was 0.46 log2 enrichment (interaction score).
With “GGCUAGAACUAGUGGAUCCCCCGGCGCCCGGCGGCUCGAGCCCGGGUAAGUGUCAAUAGUCUGCAUGCCGCCGGGCGCCAUGCCUGCAGGUCGACUCUAGAAAACAUG”, the figures for the binding signal in [4] and in assay [5] were 3.2 log2 enrichment (interaction score) and 3.47 log2 enrichment (interaction score), respectively.
As for “GGCUAGAACUAGUGGAUCCCCCGGCGCCCGGCGGCUCGAGCCCGGGUAAGUGUAUAUAGUCUGCAUGCCGCCGGGCGCCAUGCCUGCAGGUCGACUCUAGAAAACAUG”, the binding signal in assay [6] was 4.22 log2 enrichment (interaction score).
With “GGCUAGAACUAGUGGAUCCCCCGGCGCCCGGCGGCUCGAGCCCGGGUAAGUGUAAGUAGUCUGCAUGCCGCCGGGCGCCAUGCCUGCAGGUCGACUCUAGAAAACAUG”, the binding signal in assay [7] was 1.03 log2 enrichment (interaction score).
“GGCUAGAACUAGUGGAUCCCCCGGCGCCCGGCGGCUCGAGCCCGGGUAAGUGAAAAUAGUCUGCAUGCCGCCGGGCGCCAUGCCUGCAGGUCGACUCUAGAAAACAUG”: the binding signal in assay [8] is 0.48 log2 enrichment (interaction score); in [9], 3.61 log2 enrichment (interaction score); in assay [10], 2.5 log2 enrichment (interaction score).
For the sequence “GGCUAGAACUAGUGGAUCCCCCGGCGCCCGGCGGCUCGAGCCCGGGUAAGUGUGAAUAGUCUGCAUGCCGCCGGGCGCCAUGCCUGCAGGUCGACUCUAGAAAACAUG”, in [11], the binding signal was 2.59 log2 enrichment (interaction score).
On to “GGCUAGAACUAGUGGAUCCCCCGGCGCCCGGCGGCUCGAGCCCGGGUAAGUGUAAAUAGUCUGCAUGCCGCCGGGCGCCAUGCCUGCAGGUCGACUCUAGAAAACAUG”, for which the binding signal in assay [12] is 3.32 log2 enrichment (interaction score); in assay [8], 6.29 log2 enrichment (interaction score); in assay [13], 3.03 log2 enrichment (interaction score); in assay [14], 2.26 log2 enrichment (interaction score); in assay [11], 2.44 log2 enrichment (interaction score); in [9] it was 0.52 log2 enrichment (interaction score). The binding signal in [6] is 2.52 log2 enrichment (interaction score); in assay [15], 5.15 log2 enrichment (interaction score); in assay [10] it was 0.45 log2 enrichment (interaction score); in [7], 3.97 log2 enrichment (interaction score).
Take “GGCUAGAACUAGUGGAUCCCCCGGCGCCCGGCGGCUCGAGCCCGGGUAAGUCUAAAUAGUCUGCAUGCCGCCGGGCGCCAUGCCUGCAGGUCGACUCUAGAAAACAUG”: the binding signal in [16] is 5.35 log2 enrichment (interaction score).
Turning to “GGCUAGAACUAGUGGAUCCCCCGGCGCCCGGCGGCUCGAGCCCGGGUAAGUGUUAAUAGUCUGCAUGCCGCCGGGCGCCAUGCCUGCAGGUCGACUCUAGAAAACAUG”, the binding signal in [4] was 2.49 log2 enrichment (interaction score); in assay [5] it was 5.33 log2 enrichment (interaction score).
Consider “GGCUAGAACUAGUGGAUCCCCCGGCGCCCGGCGGCUCGAGCCCGGGUAAGUGUACAUAGUCUGCAUGCCGCCGGGCGCCAUGCCUGCAGGUCGACUCUAGAAAACAUG”, for which the binding signal in assay [6] was 1.34 log2 enrichment (interaction score); in assay [17] it was 2.59 log2 enrichment (interaction score).
Take “GGCUAGAACUAGUGGAUCCCCCGGCGCCCGGCGGCUCGAGCCCGGGUAAGCGUAAAUAGUCUGCAUGCCGCCGGGCGCCAUGCCUGCAGGUCGACUCUAGAAAACAUG”: the binding signal in assay [13] was 4.69 log2 enrichment (interaction score); in assay [18], 2.53 log2 enrichment (interaction score); in [19] it was 4.78 log2 enrichment (interaction score).
Consider “GGCUAGAACUAGUGGAUCCCCCGGCGCCCGGCGGCUCGAGCCCGGGUAAGUGUAAUUAGUCUGCAUGCCGCCGGGCGCCAUGCCUGCAGGUCGACUCUAGAAAACAUG”, for which the binding signal in assay [20] is 3.87 log2 enrichment (interaction score); in [7] it was 0.92 log2 enrichment (interaction score).
